Assay results as given in PubChem BioAssay (EPA / NIEHS).
Inconclusive results are not listed. Calls of active or inactive are those of the source. How the source made its calls, unless noted: active means hit-call score of the fitted dose curve at least 0.9, where 1 is the maximum; inactive means score below 0.9.

What was measured:
[1] = read-out: NAD(P)H dehydrogenase [quinone] 1 (NQO1), NQO1 (gene 1728); experiment: LTEA_HepaRG_NQO1: Life Technologies and Expression Analysis (LTEA) Assay for NAD(P)H dehydrogenase [quinone] 1 (NQO1) using HepaRG (AID 2283526); conditions: mRNA level, 48 h; actives raise or lower the signal
Method in brief: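 Differentiated human HepaRG cells in serum-free induction medium, dosed in duplicate for 48 h at 8 half-log concentrations up to 100 uM in 0.5% DMSO. NQO1 mRNA by qRT-PCR normalized to ACTB, GAPDH, POLR2A; bidirectional fit versus DMSO baseline.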

[2] = read-out: Nuclear factor erythroid 2-related factor 2 (Homo sapiens) (UniProt Q16236); experiment: LTEA_HepaRG_NFE2L2: Life Technologies and Expression Analysis (LTEA) Assay for Nuclear factor erythroid 2-related factor 2 (NFE2L2) Transcription Factor using HepaRG (AID 2283527); conditions: mRNA level, 48 h; actives raise or lower the signal;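 further: TaqMan qRT-PCR transcript level normalised to ACTB GAPDH and POLR2A housekeeping genes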
Method in brief: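 Differentiated human HepaRG cells, serum-free induction medium, exposed 48 h in duplicate to eight half-log concentrations up to 100 uM in 0.5% DMSO. NFE2L2 mRNA by Fluidigm TaqMan qRT-PCR, normalised to ACTB, GAPDH, POLR2A; bidirectional change versus DMSO.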

[3] = read-out: succinate dehydrogenase complex iron sulfur subunit B (SDHB), SDHB (gene 6390); experiment: LTEA_HepaRG_SDHB: Life Technologies and Expression Analysis (LTEA) Assay for succinate dehydrogenase complex iron sulfur subunit B (SDHB) using HepaRG (AID 2283528); conditions: mRNA level, 48 h; actives raise or lower the signal
Method in brief: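 Readout is SDHB transcript level by qRT-PCR, normalised to three housekeeping genes and fitted bidirectionally against 0.5% DMSO vehicle. Human HepaRG cells were treated for 48 h at up to 100 uM.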

[4] = read-out: solute carrier (SLCO1B1), SLCO1B1 (gene 10599); experiment: LTEA_HepaRG_SLCO1B1: Life Technologies and Expression Analysis (LTEA) Assay for solute carrier (SLCO1B1) using HepaRG (AID 2283530); conditions: mRNA level, 48 h; actives raise or lower the signal
Method in brief: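 SLCO1B1 transcript read by qRT-PCR (Fluidigm arrays), normalized to three housekeeping genes, after 48 h chemical exposure of HepaRG cells; bidirectional concentration-response fitting versus 0.5% DMSO baseline. Eight-point half-log series, maximum 100 uM.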

[5] = read-out: sulfotransferase 2A1 (SULT2A1), SULT2A1 (gene 6822); experiment: LTEA_HepaRG_SULT2A1: Life Technologies and Expression Analysis (LTEA) Assay for sulfotransferase 2A1 (SULT2A1) using HepaRG (AID 2283531); conditions: mRNA level, 48 h; actives raise or lower the signal
Method in brief: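 HepaRG, 48 h chemical exposure, 8-pt half-log curve from 100 uM in 0.5% DMSO, duplicates. Readout: TaqMan qRT-PCR of SULT2A1 mRNA, housekeeping-normalized. Bidirectional fit vs DMSO baseline.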

[6] = read-out: Transforming Growth Factor (TGFA), TGFA (gene 7039); experiment: LTEA_HepaRG_TGFA: Life Technologies and Expression Analysis (LTEA) Assay for Transforming Growth Factor (TGFA) using HepaRG (AID 2283532); conditions: mRNA level, 48 h; actives raise or lower the signal
Method in brief: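 Differentiated HepaRG cells exposed 48 hours in serum-free induction medium, 0.5% DMSO vehicle, 8-point half-log series from 100 uM, in duplicate. TGFA mRNA by TaqMan qRT-PCR, normalised to ACTB, GAPDH, POLR2A; bidirectional fit versus DMSO.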

[7] = read-out: Transforming Growth Factor (TGFB1), TGFB1 (gene 7040); experiment: LTEA_HepaRG_TGFB1: Life Technologies and Expression Analysis (LTEA) Assay for Transforming Growth Factor (TGFB1) Transporter using HepaRG (AID 2283533); conditions: mRNA level, 48 h; actives raise or lower the signal
Method in brief: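 qRT-PCR readout of TGFB1 transcript in HepaRG lysates, normalized to three housekeeping genes; gain or loss of signal fitted relative to 0.5% DMSO vehicle. Exposure: 48 h, 8-point curve from 100 uM, duplicate wells.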

[8] = read-out: TIMP1, TIMP1 (gene 7076); experiment: LTEA_HepaRG_TIMP1: Life Technologies and Expression Analysis (LTEA) Assay for TIMP1 using HepaRG (AID 2283534); conditions: mRNA level, 48 h; actives raise or lower the signal;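 further: TaqMan qRT-PCR signal normalized to ACTB GAPDH and POLR2A housekeeping genes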
Method in brief: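 HepaRG, 48 h exposure, 8-pt half-log series from 100 uM in 0.5% DMSO, duplicates; TIMP1 transcript by Fluidigm qRT-PCR, housekeeping-normalized; bidirectional curve fit vs DMSO baseline.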

[9] = read-out: Tumor necrosis factor receptor 1 (TNFRSF1A), TNFRSF1A (gene 7132); experiment: LTEA_HepaRG_TNFRSF1A: Life Technologies and Expression Analysis (LTEA) Assay for Tumor necrosis factor receptor 1 (TNFRSF1A) using HepaRG (AID 2283535); conditions: mRNA level, 48 h; actives raise or lower the signal
Method in brief: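 HepaRG, 48 h plating then 48 h chemical exposure, serum-free induction media; 8-pt CRC from 100 uM, half-log, 0.5% DMSO vehicle, duplicates. Readout: TaqMan qRT-PCR (Fluidigm), housekeeping-gene normalized; bidirectional fit vs DMSO.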

[10] = read-out: Thyroid Hormone Responsive (THRSP), THRSP (gene 7069); experiment: LTEA_HepaRG_THRSP: Life Technologies and Expression Analysis (LTEA) Assay for Thyroid Hormone Responsive (THRSP) using HepaRG (AID 2283536); conditions: mRNA level, 48 h; actives raise or lower the signal
Method in brief: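 Differentiated HepaRG cells treated 48 h in serum-free induction medium with 8 half-log concentrations up to 100 uM (0.5% DMSO), duplicates. THRSP mRNA by TaqMan qRT-PCR normalised to ACTB, GAPDH, POLR2A; bidirectional fit versus DMSO.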

[11] = read-out: Cellular tumor antigen p53 (Homo sapiens) (UniProt P04637); experiment: LTEA_HepaRG_TP53: Life Technologies and Expression Analysis (LTEA) Assay for Tumor Protein P53 (TP53) using HepaRG (AID 2283537); conditions: mRNA level, 48 h; actives raise or lower the signal
Method in brief: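 Read-out is TP53 transcript level by microfluidic qRT-PCR, normalised to three housekeeping genes and fitted bidirectionally against DMSO. Human HepaRG cells received compounds for 48 h, highest concentration 100 uM.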

[12] = read-out: UDP glucuronosyltransferase (UGT1A1), UGT1A1 (gene 54658); experiment: LTEA_HepaRG_UGT1A1: Life Technologies and Expression Analysis (LTEA) Assay for UDP glucuronosyltransferase (UGT1A1) using HepaRG (AID 2283538); conditions: mRNA level, 48 h; actives raise or lower the signal
Method in brief: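 HepaRG cells, 0.5% DMSO vehicle, 48 h exposure in serum-free induction medium to 8-point half-log series topping at 100 uM, in duplicate. UGT1A1 mRNA by Fluidigm qRT-PCR, normalized to ACTB/GAPDH/POLR2A; bidirectional fit versus DMSO.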

[13] = read-out: UDP glucuronosyltransferase (UGT1A6), UGT1A6 (gene 54578); experiment: LTEA_HepaRG_UGT1A6: Life Technologies and Expression Analysis (LTEA) Assay for UDP glucuronosyltransferase (UGT1A6) using HepaRG (AID 2283539); conditions: mRNA level, 48 h; actives raise or lower the signal
Method in brief: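 qRT-PCR readout of UGT1A6 mRNA (normalized to ACTB/GAPDH/POLR2A) in differentiated HepaRG cells after 48 h chemical exposure; 8 concentrations, top 100 uM, half-log steps, 0.5% DMSO. Bidirectional curve fit relative to DMSO baseline.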

[14] = read-out: X-box binding protein 1 (XBP1), XBP1 (gene 7494); experiment: LTEA_HepaRG_XBP1: Life Technologies and Expression Analysis (LTEA) Assay for X-box binding protein 1 (XBP1) using HepaRG (AID 2283540); conditions: mRNA level, 48 h; actives raise or lower the signal
Method in brief: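 HepaRG, 48 h exposure, 8-pt half-log CRC top 100 uM, 0.5% DMSO vehicle, duplicates. Readout: TaqMan qRT-PCR of XBP1 mRNA, housekeeping-normalised (ACTB/GAPDH/POLR2A); bidirectional fit vs DMSO baseline.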

[15] = TOX21_p53_BLA_p2_viability: Viability Assessment in the Tox21 HCT-116 p53 Agonism Beta-lactamase Assay, Phase 2 (AID 2283591; active means hit-call score of the fitted dose curve at least 0.9, where 1 is the maximum;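 further: compound exposure lasted 16 h at 37 °C; actives lower the ATP signal meaning cytotoxicity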)
Method in brief: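 HCT116 p53-bla cells, 4000/well, dosed after 5 h plating (217-fold dilution of DMSO stocks) and incubated 16 h at 37C. Viability taken as cellular ATP by CellTiter-Glo luminescence after 30 min RT; signal loss marks cytotoxicity.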

[16] = TOX21_p53_BLA_p3_viability: Viability Assessment in the Tox21 HCT-116 p53 Agonism Beta-lactamase Assay, Phase 3 (AID 2283593; active means hit-call score of the fitted dose curve at least 0.9, where 1 is the maximum;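 further: cells exposed to compound for 16 h before reading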)
Method in brief: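 HCT116 cells, 4000/well, dosed 5 h after plating by pin transfer (217-fold dilution from DMSO stock) and incubated 16 h at 37C, 5% CO2. Viability read as ATP luminescence with CellTiter-Glo after 30 min at room temperature.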

[17] = LTEA_HepaRG_LDH_cytotoxicity: Cytotoxicity Assessment in the Life Technologies and Expression Analysis (LTEA) Assay (AID 2283563; active means hit-call score of the fitted dose curve at least 0.9, where 1 is the maximum)
Method in brief: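 HepaRG (human liver line), 48 h exposure, 8-pt half-log series from 100 uM, 0.5% DMSO vehicle, duplicates. Read-out: LDH in spent medium. Positive-direction fit vs DMSO baseline.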

[18] = molecular target: Cellular tumor antigen p53 (Homo sapiens) (UniProt P04637); experiment: TOX21_p53_BLA_p2_ratio: Tox21 HCT-116 p53 Agonism Beta-lactamase Assay, Ratio, Phase 2 (AID 2283592; active means hit-call score of the fitted dose curve at least 0.9, where 1 is the maximum)
Method in brief: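 In this cell-based reporter format, HCT116 cells were dosed with chemicals delivered from DMSO by 217-fold dilution and incubated 16 h at 37C. Emission at 460 and 530 nm after 2 h CCF4-AM loading provided the ratio, fitted upward versus DMSO.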

[19] = ATG_XTT_Cytotoxicity: Cytotoxicity Assessment in the Attagene TRANS-FACTORIAL HepG2 Assay (AID 2283584; active means hit-call score of the fitted dose curve at least 0.9, where 1 is the maximum)
Method in brief: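 XTT readout of cell number in transfected HepG2 cells, 24 h post-dosing; DMSO serves as negative control and baseline, with activity taken as loss of viability signal.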

Measured: AC50

Sequence of Nuclear factor erythroid 2-related factor 2 (Homo sapiens) (Q16236 whole entry, looked up): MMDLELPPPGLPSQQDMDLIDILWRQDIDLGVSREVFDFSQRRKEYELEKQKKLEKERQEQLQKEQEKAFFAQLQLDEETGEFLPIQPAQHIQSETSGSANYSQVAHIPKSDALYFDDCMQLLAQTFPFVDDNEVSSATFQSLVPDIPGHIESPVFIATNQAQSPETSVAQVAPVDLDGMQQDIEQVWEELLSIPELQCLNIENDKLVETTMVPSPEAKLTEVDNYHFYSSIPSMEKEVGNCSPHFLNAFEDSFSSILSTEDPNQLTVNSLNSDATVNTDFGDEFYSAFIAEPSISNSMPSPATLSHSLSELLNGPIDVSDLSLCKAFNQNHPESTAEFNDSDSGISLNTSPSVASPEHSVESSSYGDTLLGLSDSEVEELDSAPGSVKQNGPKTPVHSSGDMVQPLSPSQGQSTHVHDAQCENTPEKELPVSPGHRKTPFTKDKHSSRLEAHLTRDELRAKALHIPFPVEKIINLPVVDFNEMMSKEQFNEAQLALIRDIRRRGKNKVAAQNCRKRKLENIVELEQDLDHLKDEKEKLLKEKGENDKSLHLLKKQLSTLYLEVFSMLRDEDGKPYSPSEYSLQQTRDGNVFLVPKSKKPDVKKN
Sequence of Cellular tumor antigen p53 (Homo sapiens) (P04637 whole entry, looked up): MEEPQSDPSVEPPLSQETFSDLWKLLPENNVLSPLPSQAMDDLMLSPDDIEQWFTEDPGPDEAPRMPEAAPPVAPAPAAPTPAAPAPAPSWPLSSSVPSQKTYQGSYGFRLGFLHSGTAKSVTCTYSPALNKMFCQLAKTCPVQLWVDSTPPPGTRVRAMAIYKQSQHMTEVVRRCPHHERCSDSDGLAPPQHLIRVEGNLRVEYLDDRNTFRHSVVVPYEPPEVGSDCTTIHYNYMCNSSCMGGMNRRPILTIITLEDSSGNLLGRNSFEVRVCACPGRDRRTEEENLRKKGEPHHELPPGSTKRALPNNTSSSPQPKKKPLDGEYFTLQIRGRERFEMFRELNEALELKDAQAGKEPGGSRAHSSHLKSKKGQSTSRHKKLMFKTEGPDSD

O=C(Oc1ccc(Br)cc1)N1CCN2CCC1CC2
active: [10] 34.8 µM
not listed: [17] | [18] | [19]
inactive: all other assays above

c1ccc(N=Nc2ccccc2)cc1
not listed: [9] | [16] | [19]
inactive: all other assays above

[O-][Cl+]O
not listed: [16]
inactive: all other assays above

O=[N+]([O-])C(Br)(CO)CO
not listed: [11] | [15] | [16] | [18]
inactive: all other assays above

COC(=O)c1ccccc1N
not listed: [18]
inactive: all other assays above

Cc1ccc([N+](=O)[O-])cc1
active: [12] 8.26 µM
not listed: [16]
inactive: all other assays above
